Data: PubChem BioAssay AID1159580 (chemical genetic matrix, 2015)
In all, about 5,500 compounds went through this assay and about 2,000 (36%) were called active. About 18% were inconclusive and are not listed. Rule as the data show it: active = normalized growth mostly below about 0.91 (no sharp cut-off); inconclusive = no clear call, values can overlap the other calls; inactive = mostly above about 0.92. The list shows a part of the results.

Test: chemical genetic growth profiling, strain panel (AID 1159580);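 also: tested at 20 µM; growth read once vehicle control cultures reached saturation at 30 °C; 1 = growth at the plate median or of vehicle wells; lower values mean less growth of the strain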
Conditions: S. cerevisiae deletion strains, growth OD

Measured: normalized growth

COc1ccc(-c2c(OC)c3c(OC)c4c(cc3oc2=O)OC(C)(C)C=C4)cc1
active: locus YOL006C, strain TOP1, hits give low values 1.54 [resistant]
inactive: locus YBR021W, strain FUR4, hits give low values 1.08 | locus YBR229C, strain ROT2, hits give low values 1.03 | locus YCL029C, strain bik1, hits give low values 0.974 | locus YDL035C, strain GPR1, hits give low values 1.09 | locus YDL074C, strain BRE1, hits give low values 1.18 | locus YDL101C, strain DUN1, hits give low values 0.99 | locus YDL185W, strain tfp1, hits give low values 0.988 | locus YDL192W, strain arf1, hits give low values 1.08 | locus YDR101C, strain arx1, hits give low values 1.07 | locus YDR162C, strain NBP2, hits give low values 1.06 | locus YDR318W, strain mcm21, hits give low values 1 | locus YDR388W, hits give low values 0.983 | locus YDR502C, strain sam2, hits give low values 1.05 | locus YEL061C, strain CIN8, hits give low values 1.02 | locus YER110C, hits give low values 0.973 | locus YER155C, strain BEM2, hits give low values 1.01 | locus YER167W, strain BCK2, hits give low values 1.01 | locus YGL078C, strain dbp3, hits give low values 1.02 | locus YGL086W, strain mad1, hits give low values 1.05 | locus YGL248W, strain PDE1, hits give low values 1.07 | locus YGR135W, strain pre9, hits give low values 1.02 | locus YGR252W, strain gcn5, hits give low values 1.21 | locus YHR030C, strain SLT2, hits give low values 1 | locus YHR079C, strain IRE1 (second series), hits give low values 0.991 | locus YHR094C, strain hxt1, hits give low values 1 | locus YHR129C, strain ARP1, hits give low values 1.02 | locus YHR200W, strain rpn10, hits give low values 1.04 | locus YIL066C, strain RNR3, hits give low values 1.01 | locus YIL073C, strain SPO22, hits give low values 1.12 | locus YIL125W, strain kgd1, hits give low values 1.02 | locus YIR030C, strain dcg1, hits give low values 1.01 | locus YJL095W, strain BCK1, hits give low values 1.08 | locus YJL134W, strain LCB3, hits give low values 0.991 | locus YJL168C, strain set2, hits give low values 1 | locus YJL187C, strain SWE1 (second series), hits give low values 1 | locus YJR075W, strain HOC1, hits give low values 1 | locus YKL009W, strain mrt4, hits give low values 1.03 | locus YKL068W, hits give low values 1.03 | locus YKL085W, strain MDH1 (second series), hits give low values 1.04 | locus YKL085W, strain MDH1, hits give low values 1.04 | locus YKL190W, strain CNB1, hits give low values 0.988 | locus YKR001C, strain vps1, hits give low values 1.09 | locus YLR039C, strain RIC1, hits give low values 1.22 | locus YLR058C, strain SHM2, hits give low values 1.01 | locus YLR102C, strain apc9, hits give low values 0.972 | locus YLR268W, strain sec22, hits give low values 1.04 | locus YLR330W, strain CHS5, hits give low values 1.03 | locus YLR342W, strain FKS1 (second series), hits give low values 1.03 | locus YLR371W, strain rom2, hits give low values 0.992 | locus YML016C, strain PPZ1, hits give low values 1.01 | locus YML032C, strain rad52, hits give low values 0.987 | locus YML124C, strain tub3, hits give low values 1.03 | locus YMR078C, strain ctf18, hits give low values 0.993 | locus YMR223W, strain ubp8, hits give low values 1.02 | locus YMR307W, strain GAS1, hits give low values 1.32 | locus YNL067W, strain RPL9B, hits give low values 1 | locus YNL153C, strain GIM3, hits give low values 1.01 | locus YNL233W, strain BNI4, hits give low values 1.05 | locus YNL250W, strain rad50, hits give low values 0.999 | locus YNL271C, strain bni1, hits give low values 1.03 | locus YNL298W, strain CLA4, hits give low values 1.03 | locus YNL307C, strain MCK1, hits give low values 0.967 | locus YNR052C, strain pop2, hits give low values 1.02 | locus YOL012C, strain htz1 1.03 | locus YOL147C, strain pex11, hits give low values 0.997 | locus YOR061W, strain CKA2, hits give low values 1.02 | locus YOR069W, strain VPS5, hits give low values 0.993 | locus YOR136W, strain idh2, hits give low values 1 | locus YOR144C, strain elg1, hits give low values 1.03 | locus YOR184W, strain ser1, hits give low values 1.11 | locus YOR316C, strain cot1, hits give low values 0.975 | locus YPL055C, strain LGE1, hits give low values 1.16 | locus YPR119W, strain clb2, hits give low values 0.978 | locus YPR141C, strain kar3, hits give low values 1.03 | locus YPR163C, strain tif3, hits give low values 1 | locus YPR167C, strain met16, hits give low values 1.01 | strain wtn01, hits give low values 1.07
